Structures can show the parent of a compound that is named as a salt.
Tested on: Saccharomyces cerevisiae BY4741 SeMeCo community
Assay: z-score of prototroph abundance vs DMSO median; higher = larger share of this subpopulation than in DMSO controls
Settings: 10 µM; 24 h; SM minimal medium; subpopulation (auxotrophy): Prototroph
Procedure: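 Fluorescent four-plasmid SeMeCo (self-establishing metabolically cooperating S. cerevisiae BY4741 community; plasmids pH-mRuby2, pL-mWasabi, pU-eCFP, pM-TagRFP657) was grown 24 h in minimal SM medium with each Selleck FDA-approved drug at 10 µM in 384-well plates. Cells were fixed and imaged by high-content confocal microscopy. For each auxotrophic subpopulation (and the prototroph), a z-score gives the deviation from the DMSO vehicle-control population median.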

Row | SMILES | z-score of prototroph abundance
1 | O=C(O)Cc1ccccc1Nc1c(Cl)cccc1Cl [Diclofenac acid] | 1.03
2 | CC(C)(C)CC(C)(C)c1ccc(OCCOCC[N+](C)(C)Cc2ccccc2)cc1 [Benzethonium Chloride] | 0.89
3 | CCCc1nn(C)c2c(=O)[nH]c(-c3cc(S(=O)(=O)N4CCN(C)CC4)ccc3OCC)nc12 [Sildenafil Mesylate] | -0.95
4 | CC(=O)[C@@]1(O)CC[C@H]2[C@@H]3C[C@H](C)C4=CC(=O)CC[C@]4(C)[C@H]3CC[C@@]21C [Medroxyprogesterone] | -0.12
5 | CC[C@@]1(O)C(=O)OCc2c1cc1n(c2=O)Cc2cc3cc(O)ccc3nc2-1 [Hydroxy Camptothecine] | 1.27
6 | Cc1cccc(C)c1NC(=O)C1CCCCN1C (stereo not given) [Mepivacaine HCl] | -0.33
7 | Cc1cccc(C)c1OCC(C)N (stereo not given) [Mexiletine HCl] | 0.5
8 | CCCCCCCCOc1ccccc1C(=O)Nc1ccc(C(=O)OCC[N+](C)(CC)CC)cc1 [Otilonium Bromide] | -2.44
9 | CN1CCN(c2c(F)cc3c(=O)c(C(=O)O)cn4c3c2OCN4C)CC1 [Marbofloxacin] | 0.49
10 | CO/N=C(\C(=O)N[C@@H]1C(=O)N2C(C(=O)O)=CCS[C@H]12)c1csc(N)n1 [Ceftizoxime sodium] | 0.46
11 | C[C@@H](NCCCc1cccc(C(F)(F)F)c1)c1cccc2ccccc12 [Cinacalcet HCl] | -0.37
12 | O=C1C(N(CO)C(=O)NCO)N(CO)C(=O)N1CO (stereo not given) [Diazolidinyl urea] | 1.06
13 | NC(=O)[C@@H]1CC[C@@H]2CN1C(=O)N2OS(=O)(=O)O [Avibactam sodium] | -0.66
14 | COc1cc2c(cc1OC)C(=O)C(CC1CCN(Cc3ccccc3)CC1)C2 (stereo not given) [Donepezil] | -0.18
15 | O=C(O)c1cn(-c2ccc(F)cc2)c2cc(N3CCNCC3)c(F)cc2c1=O [Sarafloxacin HCl] | 0.01
16 | Cc1onc(-c2c(F)cccc2Cl)c1C(=O)N[C@@H]1C(=O)N2[C@@H]1SC(C)(C)[C@@H]2C(=O)O [Flucloxacillin sodium] | -0.59
17 | CN(C)[C@@H]1C(=O)C(C(N)=O)=C(O)[C@@]2(O)C(=O)C3=C(O)c4c(O)ccc(Cl)c4[C@@H](O)[C@H]3C[C@@H]12 [Demeclocycline HCl] | 0.9
18 | O=C(O)c1cc(O)c2c(c1)[C@H]([C@H]1c3cc(C(=O)O)cc(O)c3C(=O)c3c(O[C@@H]4O[C@H](CO)[C@@H](O)[C@H](O)[C@H]4O)cccc31)c1cccc(O[C@@H]3O[C@H](CO)[C@@H](O)[C@H](O)[C@H]3O)c1C2=O [Sennoside A] | 0.91
19 | CCCOc1ccc2[nH]c(NC(=O)OC)nc2c1 [Oxibendazole] | -1.22
20 | NS(=O)(=O)Cc1noc2ccccc12 [Zonisamide] | -0.82

Row | SMILES | z-score of prototroph abundance
21 | Nc1nc(N)nc(-c2cc(Cl)ccc2Cl)n1 [Irsogladine] | 1.03
22 | C[C@H]1COc2c(N3CCN(C)CC3)c(F)cc3c(=O)c(C(=O)O)cn1c23 [Levofloxacin] | 1.06
23 | CC(C)c1c(C(=O)Nc2ccccc2)c(-c2ccccc2)c(-c2ccc(F)cc2)n1CC[C@@H](O)C[C@@H](O)CC(=O)O [Atorvastatin Calcium] | -7.41
24 | C/C=C\c1ccc(O)c(OC)c1 [Isoeugenol] | -0.36
25 | O=c1ccc2cc(O)c(O)cc2o1 [Esculetin] | 2.22
26 | CN1CCN(C2=Nc3cc(Cl)ccc3Nc3ccccc32)CC1 [Clozapine] | 0.32
27 | CCN(CC)CCOC(=O)c1ccc(N)cc1 [Procaine] | 0.34
28 | CC[N+](CC)(CC)CCOc1cccc(OCC[N+](CC)(CC)CC)c1OCC[N+](CC)(CC)CC [Gallamine Triethiodide] | 0.05
29 | Cc1ncc([N+](=O)[O-])n1CCO [Metronidazole] | 0.23
30 | O=C(O)Cc1ccccc1Nc1c(Cl)cccc1Cl [Diclofenac Sodium] | 1.13
31 | CC1=C(C(=O)O)N2C(=O)[C@@H](NC(=O)[C@H](N)c3ccc(O)cc3)[C@H]2SC1 [Cefadroxil hydrate] | 0.8
32 | Nc1nc2c(ncn2COCCO)c(=O)[nH]1 [Aciclovir] | 0.49
33 | OB1OCc2cc(F)ccc21 [Tavaborole (AN-2690)] | -16.4
34 | CC1=CC[C@@](O)(C(C)C)CC1 [Terpinen-4-ol] | -0.41
35 | CC[C@@H]1/C=C(\C)C[C@H](C)C[C@H](OC)[C@H]2O[C@@](O)(C(=O)C(=O)N3CCCC[C@H]3C(=O)O[C@H](/C(C)=C/[C@@H]3CC[C@@H](O)[C@H](OC)C3)[C@H](C)[C@@H](O)CC1=O)[C@H](C)C[C@@H]2OC [Ascomycin (FK520)] | -1.94
36 | CO/N=C(\C(=O)N[C@@H]1C(=O)N2C(C(=O)O)=C(CSC(=O)c3ccco3)CS[C@H]12)c1csc(N)n1 [Ceftiofur] | -0.44
37 | CCCCC(=O)O[C@H]1CC[C@H]2[C@@H]3CCc4cc(O)ccc4[C@H]3CC[C@]12C [Estradiol valerate] | 0.39
38 | C[C@@H]1CC(=O)NN=C1c1ccc(NN=C(C#N)C#N)cc1 [Levosimendan] | -0.07
39 | Cc1cnc(NC(=O)C2=C(O)c3ccccc3S(=O)(=O)N2C)s1 [Meloxicam] | 1.47
40 | CNCC[C@H](Oc1cccc2ccccc12)c1cccs1 [Duloxetine HCl] | 0.65
